# The entries come from a sample that favours the strongest signals as a whole.
# How the values were obtained:
# Test in all cases: glycan array binding signal (z-score within array); higher = stronger binding
# Conditions in all cases: glycan notation: IUPAC condensed, linker removed
# Fuc(a1-2)Gal(b1-4)Glc6S = biological target: Fuc(a1-2)Gal(b1-4)Glc6S
# In short: (§1)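 Glycan array data came from 3228 arrays in the Consortium for Functional Glycomics database, and only arrays with an available protein sequence were kept. Glycan names were put into IUPAC-condensed notation, and columns mapping to the same glycan were averaged. The binding signal is a within-array Z-score, averaged across arrays of one protein sequence run at different concentrations or buffers and across linkers. A negative Z-score can be read as non-binding.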
# [1] = biological target: Fuc(a1-2)[Gal(a1-3)]Gal(b1-4)Glc
# In short: as §1
# [2] = biological target: Fuc(a1-2)[Gal(a1-3)]Gal(b1-4)GlcNAc(b1-2)Man(a1-3)[Fuc(a1-2)[Gal(a1-3)]Gal(b1-4)GlcNAc(b1-2)Man(a1-6)]Man(b1-4)GlcNAc(b1-4)GlcNAc
# In short: as §1
# [3] = biological target: Fuc(a1-2)[GalNAc(a1-3)]Gal
# In short: as §1
# [4] = biological target: Fuc(a1-2)[GalNAc(a1-3)]Gal(b1-4)Glc
# In short: as §1
# [5] = biological target: Fuc(a1-2)[GalNAc(a1-3)]Gal(b1-4)GlcNAc(b1-2)Man(a1-3)[Fuc(a1-2)[GalNAc(a1-3)]Gal(b1-4)GlcNAc(b1-2)Man(a1-6)]Man(b1-4)GlcNAc(b1-4)GlcNAc
# In short: as §1
# [6] = biological target: Fuc(a1-2)[GalNAc(a1-3)]Gal(b1-4)GlcNAc(b1-3)Gal(b1-4)GlcNAc
# In short: as §1
# [7] = biological target: Fuc(a1-2)[GalNAc(a1-3)]Gal(b1-4)GlcNAc(b1-3)Gal(b1-4)GlcNAc(b1-3)Gal(b1-4)GlcNAc
# In short: as §1
# [8] = biological target: Fuc(a1-3)[Gal(b1-4)]GlcNAc
# In short: as §1
# [9] = biological target: Fuc(a1-3)[GalNAc(b1-4)]GlcNAc
# In short: as §1
# [10] = biological target: Gal(b1-3)GalNAc(a1-3)[Fuc(a1-2)]Gal(b1-4)Glc
# In short: as §1
# [11] = biological target: Gal(b1-3)GalNAc(a1-3)[Fuc(a1-2)]Gal(b1-4)GlcNAc
# In short: as §1
# [12] = biological target: Gal(b1-3)GlcNAc(a1-6)Gal(b1-4)GlcNAc
# In short: as §1
# [13] = biological target: Gal(b1-3)GlcNAc(b1-3)Gal(b1-4)GlcNAc(b1-6)[Gal(b1-3)GlcNAc(b1-3)]Gal(b1-4)Glc
# In short: as §1
# [14] = biological target: Gal(b1-4)GalNAc(a1-3)[Fuc(a1-2)]Gal(b1-4)GlcNAc
# In short: as §1
# [15] = biological target: Gal(b1-4)GlcNAc(b1-2)Man(a1-3)[GlcNAc(b1-2)Man(a1-6)]Man(b1-4)GlcNAc(b1-4)GlcNAc
# In short: as §1
# [16] = biological target: Gal(b1-4)GlcNAc(b1-2)Man(a1-6)Man(b1-4)GlcNAc(b1-4)GlcNAc
# In short: as §1
# Gal4S(b1-4)GlcNAc = biological target: Gal4S(b1-4)GlcNAc
# In short: as §1
# Gal6S(b1-3)GlcNAc = biological target: Gal6S(b1-3)GlcNAc
# In short: as §1
# GlcA(b1-3)GlcNAc = biological target: GlcA(b1-3)GlcNAc
# In short: as §1
# [17] = biological target: GlcNAc(a1-4)Gal(b1-4)GlcNAc(b1-3)Gal(b1-4)Glc
# In short: as §1
# [18] = biological target: GlcNAc(b1-2)Man(a1-3)[GlcNAc(b1-4)][GlcNAc(b1-2)Man(a1-6)]Man(b1-4)GlcNAc(b1-4)GlcNAc
# In short: as §1
# [19] = biological target: GlcNAc(b1-2)[GlcNAc(b1-6)]Man(a1-6)[GlcNAc(b1-2)Man(a1-3)]Man(b1-4)GlcNAc(b1-4)GlcNAc
# In short: as §1
# [20] = biological target: GlcNAc(b1-2)[GlcNAc(b1-6)]Man(a1-6)[GlcNAc(b1-2)Man(a1-3)][GlcNAc(b1-4)]Man(b1-4)GlcNAc(b1-4)GlcNAc
# In short: as §1
# [21] = biological target: GlcNAc(b1-4)[GlcNAc(b1-6)]GalNAc
# In short: as §1
# Man(a1-2)Man(a1-3)Man = biological target: Man(a1-2)Man(a1-3)Man
# In short: as §1
# Man(a1-6)Man = biological target: Man(a1-6)Man
# In short: as §1
# Neu5Ac(a2-3)Gal = biological target: Neu5Ac(a2-3)Gal
# In short: as §1
# [22] = biological target: Neu5Ac(a2-3)Gal(b1-3)GalNAc
# In short: as §1
# [23] = biological target: Neu5Ac(a2-3)Gal(b1-3)[Neu5Ac(a2-3)Gal(b1-4)]GlcNAc
# In short: as §1
# [24] = biological target: Neu5Ac(a2-3)Gal(b1-4)GlcNAc(b1-3)Gal(b1-4)GlcNAc(b1-3)Gal(b1-4)GlcNAc
# In short: as §1
# [25] = biological target: Neu5Ac(a2-3)Gal6S(b1-4)GlcNAc
# In short: as §1
# [26] = biological target: Neu5Ac(a2-6)Gal(b1-3)GlcNAc(b1-3)[Gal(b1-4)GlcNAc(b1-6)]Gal(b1-4)Glc
# In short: as §1
# [27] = biological target: Neu5Ac(a2-6)Gal(b1-4)GlcNAc(b1-2)Man(a1-3)Man(b1-4)GlcNAc(b1-4)GlcNAc
# In short: as §1
# [28] = biological target: Neu5Ac(a2-6)Gal(b1-4)GlcNAc(b1-3)Gal(b1-4)GlcNAc
# In short: as §1
binder,measurement,setting,value
Gal 4 (Canis lupus) (protein) MAYVPAPGYQPTYNPTLPYNKPIPGGLSVGMSVYIQGITSEHMRRFCVNFVAGAHPGSDIAFHFNPRFDGWDKVVFNSHLGGKWGSEEKKRSMPFRKGTHFELVFMVLAEHYKVVVNGNPFYEFGHRLPLQLVTHLQVEGDVELQSINFIGGTQPLGQGPGHTQQQPSSLPTMEGPPVFNPPVPFRKRLQGGLTVRRTVIIKGFVPFTSKSFVINFMVESSGDLALHINPRLTEGLVVRNSCLNGSWGSEDRKLSYNPFIPGQFFDLSIRCGMDRFKVYANGQHLFDFSHRLLALQNVDMLEINGDVTLSYIQV,glycan array binding signal (z-score),Fuc(a1-2)Gal(b1-4)Glc6S,0.071
same,glycan array binding signal (z-score),[1],8.77
same,glycan array binding signal (z-score),[2],2.77
same,glycan array binding signal (z-score),[3],-0.155
same,glycan array binding signal (z-score),[4],5.95
same,glycan array binding signal (z-score),[5],3.76
same,glycan array binding signal (z-score),[6],7.32
same,glycan array binding signal (z-score),[7],0.359
same,glycan array binding signal (z-score),[8],-0.151
same,glycan array binding signal (z-score),[9],-0.147
same,glycan array binding signal (z-score),[10],11.1
same,glycan array binding signal (z-score),[11],2.63
same,glycan array binding signal (z-score),[12],-0.137
same,glycan array binding signal (z-score),[13],-0.146
same,glycan array binding signal (z-score),[14],3.3
same,glycan array binding signal (z-score),[15],-0.154
same,glycan array binding signal (z-score),[16],-0.156
same,glycan array binding signal (z-score),Gal4S(b1-4)GlcNAc,-0.144
same,glycan array binding signal (z-score),Gal6S(b1-3)GlcNAc,-0.135
same,glycan array binding signal (z-score),GlcA(b1-3)GlcNAc,0.144
same,glycan array binding signal (z-score),[17],-0.147
same,glycan array binding signal (z-score),[18],-0.148
same,glycan array binding signal (z-score),[19],-0.148
same,glycan array binding signal (z-score),[20],-0.148
same,glycan array binding signal (z-score),[21],-0.147
same,glycan array binding signal (z-score),Man(a1-2)Man(a1-3)Man,-0.142
same,glycan array binding signal (z-score),Man(a1-6)Man,-0.148
same,glycan array binding signal (z-score),Neu5Ac(a2-3)Gal,-0.152
same,glycan array binding signal (z-score),[22],-0.145
same,glycan array binding signal (z-score),[23],-0.156
same,glycan array binding signal (z-score),[24],-0.153
same,glycan array binding signal (z-score),[25],-0.16
same,glycan array binding signal (z-score),[26],-0.151
same,glycan array binding signal (z-score),[27],-0.151
same,glycan array binding signal (z-score),[28],-0.151
